3T3 cytotox: kills NIH 3T3 cells; Potency, µM (highest dose often 96.7 µM), without a hit: at the top dose activity change, negative = cytotoxicity, usual class: inhibitors; NIH 3T3 viability, CellTiter-Glo ATP luminescence, 48-72 h; AID 1345082; hit rate 4.3% among 94,000; note: % is set by controls: 0 for no effect and ±100 for the full control effect; nearly all actives have a fitted effect of over 55% in size
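Cytotoxicity is measured as loss of cellular ATP: NIH 3T3 cells (400/well) are exposed to compound for 48 or 72 hr at 37 °C, then CellTiter-Glo luminescence is imaged after 10 min at room temperature.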
HEK cytotox: cytotoxic compounds in HEK 293 cells; HEK 293 viability, ATP luminescence (CellTiter-Glo), 48-72 h; Potency, µM (titrated, usually from 115 µM), inactives show at the top dose activity change, negative = cytotoxicity, actives largely listed as inhibitors; hit rate 6.6% among 94,000; note: % is set by controls: 0 for no effect and ±100 for the full control effect; nearly all actives have a fitted effect of over 60% in size
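Read-out: CellTiter-Glo ATP luminescence. Cells: HEK 293, 250 cells/well. Exposure: 48 or 72 hr, 37 degree Celsius.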
NPR1 antag: antagonists of human natriuretic peptide receptor Npr1. AID 1347048. HEK293 hNpr1 GloSensor cGMP, ANP-stimulated luminescence. hit rate 1.6% among 76,000. P16066. Potency, µM (titrated, usually from 46.3 µM), inactives show at the highest dose activity change, negative = inhibition, most hits filed as inhibitors; calls by dose curve; note: % is set by controls: 0 for no effect and ±100 for the full control effect; nearly all actives have a fitted effect of over 60% in size
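Compound pre-incubated 30 min at room temperature on GloSensor-loaded HEK293 cells stably carrying hNpr1 and the pGS-40F cGMP biosensor. Stimulation uses hNppA at 0.1 nM final; luminescence is taken at baseline and 20 min post-agonist.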
FLuc inh: Photinus pyralis luciferase inhibition | purified P. pyralis luciferase, luminescence, biochemical | P08659 | Potency, µM (series often up to 115 µM), hits mostly inhibitors | hit rate 2.5% among 76,000; note: % is set by controls: 0 for no effect and ±100 for the full control effect; nearly all actives have a fitted effect of over 65% in size
Target sequence (P08659 whole entry, looked up): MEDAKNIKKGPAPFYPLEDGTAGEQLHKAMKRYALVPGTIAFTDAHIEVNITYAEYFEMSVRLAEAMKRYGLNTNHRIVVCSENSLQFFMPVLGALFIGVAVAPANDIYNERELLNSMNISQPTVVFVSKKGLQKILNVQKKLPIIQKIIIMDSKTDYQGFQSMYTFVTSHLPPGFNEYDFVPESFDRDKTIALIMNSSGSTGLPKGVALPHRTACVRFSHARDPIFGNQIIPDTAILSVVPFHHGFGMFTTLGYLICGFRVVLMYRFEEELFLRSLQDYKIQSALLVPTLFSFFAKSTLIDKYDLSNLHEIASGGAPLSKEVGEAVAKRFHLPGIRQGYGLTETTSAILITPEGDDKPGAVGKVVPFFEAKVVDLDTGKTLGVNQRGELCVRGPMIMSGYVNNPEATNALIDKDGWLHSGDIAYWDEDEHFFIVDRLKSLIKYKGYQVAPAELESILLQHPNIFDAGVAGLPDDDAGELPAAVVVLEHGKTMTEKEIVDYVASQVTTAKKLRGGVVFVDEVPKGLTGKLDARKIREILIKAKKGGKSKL
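Cell-free enzyme assay, 10nM P. pyralis luciferase, luciferin and ATP each at 10uM. Inhibition profiled over a 6-point titration, read as luminescence.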
Npr1 antag conf: confirmation of human Npr1 natriuretic peptide receptor antagonists. AID 1347044. hit rate 76% among 1,400. HEK293 hNpr1 cGMP GloSensor luminescence, ANP-stimulated. shares compounds with NPR1 antag. Potency, µM (top dose mostly 57.6 µM), for inactives: at the highest dose activity change, negative = inhibition, actives largely listed as inhibitors; calls by dose curve; note: nearly all actives have a fitted effect of over 70% in size
NPR2 antag: antagonizes human Npr2, subtype selectivity check; shares compounds with NPR1 antag; HEK293 hNpr2 GloSensor cGMP luminescence, CNP-stimulated; Potency, µM (top dose mostly 57.6 µM), for inactives: at the highest dose activity change, negative = inhibition, hits mostly inhibitors; hit rate 67% among 1,400; AID 1347046; calls by dose curve; note: nearly all actives have a fitted effect of over 70% in size
FLuc counter: FLuc enzyme inhibition, Npr1 counter-screen | shares compounds with NPR1 antag | hit rate 0.7% among 1,400 | purified FLuc enzyme, luminescence, Km substrate | Potency, µM (titrated, usually from 57.6 µM), without a hit: at the top dose activity change, negative = inhibition, usual class: inhibitors | AID 1347047; note: series mostly up to about 58 µM; 0% is about no effect
GloSensor cGMP: control cell line activity, Npr1 antagonist counter-screen; shares compounds with NPR1 antag; HEK293 GloSensor cGMP, SNP-stimulated, luminescence; Potency, µM (top dose mostly 57.6 µM), for inactives: top-dose activity change, negative = inhibition, most hits filed as inhibitors; hit rate 69% among 1,400; AID 1347051; calls by dose curve; note: % is set by controls: 0 for no effect and ±100 for the full control effect; nearly all actives have a fitted effect of over 70% in size
* marks the source's active call; other numbers are inactive results; i = inactive; ? = inconclusive; . = not tested or not shown; [ ] = remark or other dose. Shown are actives, neighbours in structure and some others; about 11% of the full set was active somewhere. Unless noted, calls come from the whole dose curve; as a rule, active = well fitted curve in the direction sought with a large enough effect; inconclusive = small, poorly fitted or top-dose-only effect, or another doubt; inactive = no such curve, though single readings can be large; an effect the other way counts as inactive or inconclusive. Potency is the fitted concentration of half-maximal effect.

SMILES	3T3 cytotox	HEK cytotox	NPR1 antag	FLuc inh	Npr1 antag conf	NPR2 antag	FLuc counter	GloSensor cGMP
CCn1cc(CNC(=O)c2ccc(OC3CCN(S(=O)(=O)N(C)C)CC3)cc2)cn1	-29%	?	13µM*	i	19µM*	19µM*	-3%	11µM*
O=C(CC1CCCCC1)N1CCC(Cc2nc(-c3ccc(F)cc3)no2)CC1	?	?	4µM*	i	4.8µM*	5.4µM*	-1%	4.8µM*
Cc1cc(C(=O)NC2CCCc3c2[nH]c2ccccc32)c2c(C)noc2n1 (stereo not drawn)	?	?	-2%	i	.	.	.	.
O=C(c1ccncc1)N1CC2CCC(C1)N2Cc1ccc(-c2ccsc2)cc1	?	?	2.5µM*	i	6.9µM*	6.9µM*	3%	6.1µM*
O=C(c1ccncc1)N1CC2CCC(C1)N2Cc1ccc(-c2cccs2)cc1	?	?	.	.	4.3µM*	5.4µM*	5%	4.3µM*
CCOc1ccc(C(=O)N2CCC[C@H]2c2nc(-c3ccc(OC)cc3)no2)cc1OCC	-16%	-13%	-11%	i	.	.	.	.
COc1cccc(CNC(=O)CN2C(=O)NC3(CCC(C(C)(C)C)CC3)C2=O)c1 (stereo not drawn)	?	?	1%	i	.	.	.	.
COc1ccc(C(=O)Nc2ccc(-c3noc([C@@H]4CCCN4Cc4ccccc4C)n3)cn2)cc1	-50%	?	10µM*	i	7.7µM*	12µM*	-16%	9.7µM*
Cc1ccccc1-c1cnc2[nH]cc(CC(=O)NCc3ccco3)c2c1	?	71µM*	32µM*	i	35µM*	31µM*	1%[86.2 µM]	25µM*
Cc1ccccc1CC(=O)N1CCCn2cc(-c3cccc(C#N)c3)nc21	-10%	?	4%	?	.	.	.	.
CCN1C(=O)CCC2(C(=O)NC3CCCC3)CCCC=C12 (stereo not drawn)	-8%	-19%	3%	i	.	.	.	.
Cc1ccc(C2Cn3nnc(C(=O)N4CCN(C(=O)c5cccc(C)c5)CC4)c3CO2)cc1 (stereo not drawn)	?	45µM*	11µM*	i	22µM*	22µM*	-1%	19µM*
Cc1n[nH]c(C)c1Cc1ccc(C(=O)N2CCC(CCOc3ccc(F)cc3)C2)o1 (stereo not drawn)	35µM*	22µM*	16µM*	i	24µM*	24µM*	7%	22µM*
COc1ccc(C(=O)N2CCC[C@H]2c2nc(-c3ccccc3)no2)cc1F	-4%	4%	4%	i	.	.	.	.
COc1ccccc1C(CC(=O)NCC(C)C)c1cn(C)c2ccccc12 (stereo not drawn)	-11%	?	?	i	?	?	-2%	-21%
O=C(NCc1cc(F)ccc1F)c1csc(N2CCN(c3ccccc3F)CC2)n1	?	?	?	i	27µM*	?	2%	?
CC1Oc2ccc(NC(=O)Cc3ccccc3)cc2CN(Cc2ccc(Cl)cc2)C1=O (stereo not drawn)	?	?	11µM*	i	22µM*	19µM*	4%	17µM*
CCc1ccc(CN2CCCC23Cc2ccccc2CNC3=O)s1 (stereo not drawn)	?	?	.	.	-21%	-5%	4%	0%
O=C(NCCCn1ccnc1)c1nc(-c2ccccc2)cc2[nH]ccc12	?	?	?	i	?	?	3%[86.2 µM]	-19%[86.2 µM]
O=C(Nc1ccc(Cl)cc1)c1nc2c(o1)CCN(CC1CC1)CC2	?	?	?	i	?	-26%[86.2 µM]	-22%[86.2 µM]	?
O=C(c1cc(COc2c(F)cccc2F)on1)N1CCCCC1CCc1ccccc1 (stereo not drawn)	-25%	-16%	-5%	i	.	.	.	.
COc1ccc(NC(=O)O[C@@H]2CO[C@H]3[C@@H]2OC[C@@H]3NS(=O)(=O)c2cccc3cccnc23)cc1	-23%	-16%	3%	i	.	.	.	.
C#CCNC(=O)[C@H]1C[C@@H](O)[C@H](O)[C@@H]2N=C(Nc3cccc4ccccc34)S[C@@H]21	?	-17%[172 µM]	5%[70.6 µM]	i	.	.	.	.
CC(C)c1nncn1C1CCN(S(=O)(=O)c2ccc(Br)s2)CC1	?	?	11µM*	i	24µM*	?	2%	22µM*
COc1ccc(C2Cn3nnc(-c4nc(C(C)(C)C)no4)c3CO2)cc1 (stereo not drawn)	?	?	?	i	22µM*	?	0%	-18%
SMILES	3T3 cytotox	HEK cytotox	NPR1 antag	FLuc inh	Npr1 antag conf	NPR2 antag	FLuc counter	GloSensor cGMP
CCNC(=O)Cc1c[nH]c2ncc(-c3ccccc3C)cc12	?	?	18µM*	i	31µM*	31µM*	1%[86.2 µM]	28µM*
CCOC(=O)C1CCN(C(=O)c2ccc3nnc(-c4cccnc4)n3c2)CC1	-23%	-18%	.	.	.	.	.	.
O=C(c1cc(Cl)ccc1F)N1CCN(C(=O)c2nnn3c2COC(c2ccccc2)C3)CC1 (stereo not drawn)	-27%	?	?	i	24µM*	?	0%	?
COCCn1ccc2c(C3=CCOCC3)nc(-c3ccc4cn[nH]c4c3)cc21	?	?	-2%[70.6 µM]	i	.	.	.	.
Cc1nncn1C1CCN(S(=O)(=O)c2ccccc2Cl)CC1	i	3%	-1%	i	.	.	.	.
COCCN1CCOc2nc(-c3cc(F)ccc3OC)ncc2C1=O	?	?	3%[70.6 µM]	i	.	.	.	.
CN1c2cc(C(=O)Nc3cccc(OC(F)(F)F)c3)ccc2C(=O)N2CCCCCC21 (stereo not drawn)	-14%	?	-25%	i	.	.	.	.
O=C(Nc1cccc(Cl)c1)c1cc2n(n1)CC(c1ccc3c(c1)OCO3)OC2 (stereo not drawn)	?	?	-28%	i	.	.	.	.
COc1ccc(OCc2nc3c(n2Cc2ccccc2)C(=O)N(Cc2ccccc2F)CCN3)cc1OC	?	?	-17%	i	.	.	.	.
COc1ccc(Cl)cc1C(=O)NC1CCN(c2cc(C(F)(F)F)nc(C)n2)CC1	?	?	?	i	.	.	.	.
O=C(NC1CCN(c2cc(-c3ccc(F)cc3)[nH]n2)CC1)c1ccc(F)c(Cl)c1	32µM*	?	?	i	24µM*	?	-3%	?

Source: PubChem (National Center for Advancing Translational Sciences (NCATS))
